Bioassay records from PubChem BioAssay.
An excerpt weighted towards active compounds, which were near 3% of everything screened.
PAX8 inh HTS: inhibitors of PAX8 transcriptional activity in RMG-I cells; AID 652154; inhibition, % at 12.6 µM; RMG-I TPO-luciferase reporter, SteadyGlo, 24 h; hit rate 1.2% among 360,000;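 active means mean replicate inhibition at least 60% with every replicate also reaching 60%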;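 further: luciferase light reporting Pax8 driven TPO promoter activity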
EWS-Fli inh: EWS/Fli transcriptional activity inhibition | A673 NR0B1-luciferase reporter, viability-normalised | inhibition, % at 12.6 µM | hit rate 0.67% among 350,000;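 active means mean inhibition of at least 50% after viability correction, with every replicate also passing that limit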;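 further: firefly luciferase signal divided by Alamar Blue viability fluorescence both relative to DMSO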
ABHD5-PLIN5 inh: inhibitors of human ABHD5-perilipin-5 interaction; Split G. princeps luciferase complementation, luminescence, 4 h; inhibition, % at 4 µM; hit rate 0.78% among 360,000;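 active means inhibition above the mean inhibition across every tested compound plus 3 SD, cut at about 22% in these data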
Shn3 3UTR inh: Schnurri-3 reporter inhibition in Clone20 osteoblasts; inhibition, % at 12.5 µM; Clone20 osteoblast Shn3 3'UTR firefly luciferase, 24 h; AID 588674; hit rate 0.52% among 360,000;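 active means mean inhibition of at least 75% with every replicate also reaching 75%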
Peg3 promoter: inhibitors of Peg3 promoter. HeLa PEG-Prom luciferase reporter, luminescence, overnight. inhibition, % at 20 µM. hit rate 1.7% among 360,000. AID 588405;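 active means inhibition of at least 50% at 20 µM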
MITF TRPM1 inh: MITF TRPM1 promoter inhibition in SK-MEL-5 cells | SK-MEL-5 TRPM1 promoter luciferase, 24 h | inhibition, % at 12.5 µM | hit rate 0.83% among 330,000;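 active means mean inhibition across replicates of 60% or more, whatever share of single replicates reaches that level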
ABHD5 PLIN5 conf: ABHD5-PLIN5 interaction inhibition, confirmed; shares compounds with ABHD5-PLIN5 inh; biochemical ABHD5-PLIN5 interaction, luminescence; inhibition, % at 4 µM; hit rate 67% among 2,200; in the data active means inhibition above about 23%
HNF4 counter: counter-screen for ABHD5-PLIN5 inhibitors: HNF4 split-luciferase | shares compounds with ABHD5-PLIN5 inh | HNF4 dimerization, luminescence, biochemical | inhibition, % at 4 µM | hit rate 77% among 2,200;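 active means mean inhibition across replicate wells exceeding the computed hit threshold, cut at about 13% in these data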;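 further: light from luciferase halves that rejoin when HNF4 fusion proteins dimerize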
A number is an active result; 0 = inactive; ? = inconclusive; - = not tested or not shown.

SMILES | PAX8 inh HTS | EWS-Fli inh | ABHD5-PLIN5 inh | Shn3 3UTR inh | Peg3 promoter | MITF TRPM1 inh | ABHD5 PLIN5 conf | HNF4 counter
O=C(N[C@H]1C=C[C@@H](CC(=O)N2CCc3ccccc3C2)O[C@@H]1CO)C1CCC1 | 0 | 0 | - | - | - | - | - | -
CN(C)CCC1(C2=CCCC2)CC/C(=C/c2ccc(Cl)cc2)C1=O (stereo not given) | 0 | 0 | 32 | 0 | 95 | 0 | 39 | 21
CN1C(=O)c2cc(NC(=O)c3ccc(Cl)cc3)ccc2OC[C@H]2O[C@@H](CC(=O)NCc3cccc(F)c3)CC[C@@H]21 | 0 | 0 | - | - | - | - | - | -
Cc1ccc(N/C(=C\C(=O)c2ccccc2)C(=O)O)cc1 | 0 | 0 | 92.8 | 0 | 0 | 0 | 0 | 0
CCCNc1nc2c(c(=O)n(C)c(=O)n2C)n1CCc1ccccc1 | - | - | 0 | 0 | 0 | 0 | - | -
Cc1ccc(N2C(=O)CC(N3CCN(c4ccc(F)cc4)CC3)C2=O)c(C)c1 (stereo not given) | 0 | 0 | 0 | 0 | 0 | 0 | - | -
O=C(C[C@H]1C=C[C@H](NC(=O)C2CC2)[C@H](CO)O1)NCC1CC1 | 0 | 0 | - | - | - | - | - | -
CCS(=O)(=O)N1CCC2(CC1)CN(S(=O)(=O)c1ccccc1)[C@@H](CO)c1c2c2ccc(OC)cc2n1C | - | 0 | - | - | - | - | - | -
C=C[C@]1(C)C=C2C(=O)[C@@]3(O)OC(=O)[C@@]4(CCCC(C)(C)[C@H]34)[C@@]2(O)CC1 | 0 | 0 | 72.4 | 95.1 | 98.7 | - | 61.3 | 80.8
Cc1ccc2nc3cc([N+](=O)[O-])cc([N+](=O)[O-])c3cc2c1 | 0 | 61.0 | 39.1 | 0 | 75.1 | 62.6 | 88.5 | 46.9
O=C(Nc1ccc(N2CCN(C(=O)c3ccccc3)CC2)cc1)c1ccc(Br)o1 | - | - | 0 | 0 | 0 | 0 | - | -
COc1ccc(-c2csc(C(C)(O)c3cccc(F)c3)n2)cc1 (stereo not given) | 0 | 0 | 0 | 0 | 0 | - | - | -
CCN(CC)CCNC(=O)c1ccc(NC(=O)c2cn(-c3ccccc3)nc2-c2cccs2)cc1 | 0 | 57.6 | 35.3 | 0 | 106.4 | 76.4 | 0 | 0
O=C(c1ccccc1)c1cc(Cl)ccc1N1C(=O)C=CC1=O | ? | 0 | 38 | ? | 105 | 84 | 47 | 98
O=C(C1CCCO1)N1CCN(Cc2c(O)ccc3ccccc23)CC1 (stereo not given) | 0 | - | 40.6 | 0 | 0 | 0 | 71.9 | 101.9
C[C@H](CO)N1C[C@H](C)[C@H](CN(C)S(=O)(=O)c2cccc(F)c2)Oc2ncc(C#CC3CCCCC3)cc2C1=O | 0 | 0 | - | - | - | - | - | -
C[C@@H]1CCCCO[C@@H](CN(C)Cc2ccc(Cl)c(Cl)c2)[C@@H](C)CN([C@@H](C)CO)C(=O)c2cc(NC(=O)Nc3ccc(F)cc3)ccc2O1 | 0 | 0 | - | - | - | - | - | -
COCC(=O)Nc1ccc2c(c1)OC[C@H](C)N(C(=O)c1ccccn1)C[C@H](C)[C@H](OC)CN(C)C2=O | 0 | 0 | - | - | - | - | - | -
Fc1cccc(CCN2CCNC[C@@H]2Cc2ccccc2)c1 | 0 | 0 | 0 | 0 | 0 | 0 | - | -
CC(C)[C@@H](C)NC(=O)N(C)C[C@@H]1OCc2ccccc2-c2c(n(C)c3ccccc23)C(=O)N([C@H](C)CO)C[C@@H]1C | - | 0 | - | - | - | - | - | -
O=C(CCl)Nc1nc(-c2ccco2)c(-c2ccco2)s1 | 0 | 0 | 37 | 0 | 0 | 0 | 36 | 54
CCCc1cc(C(=O)O)c2ccccc2n1 | - | - | 0 | 0 | 0 | 0 | - | -
C[C@@H]1CN([C@@H](C)CO)C(=O)c2cc(C#Cc3ccncc3)cnc2O[C@H]1CN(C)Cc1ccncc1 | - | 0 | - | - | - | - | - | -
COCCn1c(SCC#N)nnc1-c1ccccc1O | - | - | 57.0 | 0 | 0 | 0 | 0 | 0
CN1C2CCC1/C(=C\c1ccccc1F)C(=O)/C2=C/c1ccccc1F | 0 | - | 25 | 0 | 0 | 0 | 26 | 27
Cc1ccc(OCC(=O)N2N=C(c3ccc(Cl)cc3)CC2c2ccco2)c([N+](=O)[O-])n1 (stereo not given) | 0 | 0 | 24 | 0 | 0 | 0 | 0 | 14
Cc1ccc(S(=O)(=O)N[C@@H](Cc2ccccc2)C(=O)CCl)cc1 | 0 | 0 | 53 | 0 | 101 | 0 | 93 | 90
